# Measurements published in the supplement of paper PMC4166925.
# ± gives the standard deviation of the averaged measurements. In all, about 33,000 sequences were measured (“E-score (dimensionless, -0.5 to 0.5)”: median about -0.049, highest 2% from about 0.37 on). This is one part of a sample in which the highest values are shown more often than they occur.
# System: T1, PmTbr T-box DNA-binding domain (GST fusion)
# T1 sequence: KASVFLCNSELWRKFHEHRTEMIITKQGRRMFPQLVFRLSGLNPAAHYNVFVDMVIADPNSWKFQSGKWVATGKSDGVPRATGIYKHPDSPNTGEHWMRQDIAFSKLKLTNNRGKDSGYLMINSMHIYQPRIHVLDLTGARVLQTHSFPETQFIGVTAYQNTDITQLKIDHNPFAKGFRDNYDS
# Experiment: PBM E-score of 8-mer (E-score (dimensionless, -0.5 to 0.5)); Tbr is Tbrain of the sea star Patiria miniata (Pm) or the sea urchin Strongylocentrotus purpuratus (Sp); higher = stronger binding preference
# Settings: the construct has about 5 more residues each side
# Summary of the method: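 Universal Agilent oligonucleotide arrays, made double-stranded by primer extension, were incubated with 200 nM GST-fused Tbr T-box DNA-binding domain in PBS (pH 7.5). The protein was expressed in BL21 E. coli at 20 °C and purified by glutathione affinity chromatography. After scanning and quantification, the Universal PBM Analysis Suite assigned an enrichment E-score to each ungapped 8-mer, averaged over duplicate arrays.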
row,Sequence,PBM E-score of 8-mer
1,ATAGCACA,0.174 ± 0.035
2,ACTGTTAT,0.0989 ± 0.046
3,AGGTGACC,0.172 ± 0.052
4,CAGGTGCG,0.4533 ± 0.0028
5,GCGCGCGA,0.2759 ± 0.00057
6,CCTGACAG,0.218 ± 0.036
7,CACACCAA,0.3718 ± 0.0018
8,AACACCGA,0.234 ± 0.034
9,GATCACGC,0.287 ± 0.017
10,ATGTGAGC,0.0849 ± 0.0062
11,CATTCGCA,0.3497 ± 0.0027
12,CGTGTCGC,0.295 ± 0.023
13,GAGTGTAC,-0.079 ± 0.061
14,CCGCTAAA,0.275 ± 0.022
15,ACCTCAAC,-0.0545 ± 0.07
16,AACACACC,0.3 ± 0.019
17,CGGTGTCA,0.4 ± 0.012
18,CCCACTTC,0.1799 ± 0.00066
19,GGTGTCTA,0.376 ± 0.007
20,ATCCAGCA,-0.175 ± 0.032
21,ATGTGAGA,0.429 ± 0.0081
22,CACCTAGG,0.436 ± 0.01
23,AGTGATAA,0.317 ± 0.052
24,AAATAGGT,0.0404 ± 0.07
25,CCCAGAAC,-0.157 ± 0.065

row,Sequence,PBM E-score of 8-mer
1,ACACCTAT,0.4662 ± 0.00073
2,CCATGAGC,-0.138 ± 0.16
3,CACCTTGC,0.4191 ± 0.0029
4,ATCCACAG,-0.0977 ± 0.018
5,AAGTGACA,0.458 ± 0.0065
6,TAGTGCAA,0.267 ± 0.055
7,ATTAGGTG,0.374 ± 0.0089
8,CCTTGGGC,-0.035 ± 0.01
9,CCAAGTGA,0.146 ± 0.01
10,ACACATTA,0.264 ± 0.008
11,AAGTGTTG,0.437 ± 0.006
12,GCTGTTAA,0.199 ± 0.089
13,ACTTGTTA,0.372 ± 0.044
14,GACCTTAA,-0.136 ± 0.0073
15,CCCCTACG,-0.0948 ± 0.0047
16,AGCTTCAT,-0.00536 ± 0.11
17,TCACCTGA,0.353 ± 0.019
18,CAGCATAC,-0.00656 ± 0.045
19,GGTCAACA,0.123 ± 0.0043
20,AGAGGTGA,0.352 ± 0.015
21,CTCGTCAC,0.3943 ± 0.0029
22,AACTAGGC,-0.0964 ± 0.044
23,ACTGTCAG,0.129 ± 0.034
24,TACCTATA,-0.137 ± 0.041
25,AACCTGCG,0.0979 ± 0.006

row,Sequence,PBM E-score of 8-mer
1,CGTGCGAG,0.358 ± 0.018
2,ATCTTAGA,-0.0793 ± 0.081
3,GTGTCAAC,0.466 ± 0.007
4,CAGACCTG,-0.0919 ± 0.036
5,AAGTGCCA,0.41 ± 0.0065
6,AGGGTGAC,0.326 ± 0.031
7,GTAAGCTA,-0.266 ± 0.012
8,ATTGCAGC,-0.0944 ± 0.071
9,AGGTGCAA,0.4484 ± 0.0012
10,TAAGTGGA,-0.141 ± 0.0053
11,AGTCGCAC,0.395 ± 0.026
12,TCTGTGAA,0.253 ± 0.0052
13,GGACCTAA,-0.0476 ± 0.0062
14,GGCAACAA,0.05 ± 0.0035
15,ACCACTCC,0.0476 ± 0.03
16,CTTCTGGC,-0.0431 ± 0.0062
17,GTCGTTCA,0.19 ± 0.052
18,CCGCTACG,-0.186 ± 0.064
19,AACGCCTT,0.3747 ± 0.00064
20,CCTGAGAG,0.208 ± 0.03
21,CCACCTCA,0.229 ± 0.039
22,ACAAGTGG,0.375 ± 0.017
23,ATTAAGTA,-0.154 ± 0.096
24,CGCCCTAC,-0.103 ± 0.061
25,ATGTGCCG,0.0963 ± 0.036

row,Sequence,PBM E-score of 8-mer
1,ATCACCCG,0.194 ± 0.02
2,AAGAATGT,-0.0657 ± 0.011
3,AACACCGG,0.155 ± 0.04
4,ATGACAAC,0.241 ± 0.054
5,GAAGGTAA,0.00393 ± 0.033
6,CTGACACA,0.344 ± 0.013
7,AAAGACGT,-0.108 ± 0.008
8,AGCAGGTC,0.0259 ± 0.014
9,GTCAAACA,-0.0272 ± 0.074
10,GCACTTCC,0.365 ± 0.021
11,TGCGCTAA,0.247 ± 0.036
12,AGCCACGC,-0.0441 ± 0.025
13,CCACCCCG,0.235 ± 0.033
14,GAGTGAGA,0.334 ± 0.017
15,AGGGATAA,-0.203 ± 0.032
16,AGGTTGTG,0.16 ± 0.052
17,AATCGCAC,0.381 ± 0.0051
18,ACACCTAC,0.4763 ± 0.0017
19,ATAGGCAC,-0.0213 ± 0.017
20,ATCTTACC,-0.327 ± 0.021
21,ACACCCGC,0.376 ± 0.011
22,GACGCGTA,0.0611 ± 0.022
23,TGACCTCA,0.0125 ± 0.0081
24,GACACCAA,0.345 ± 0.0047
25,CCCGACAC,0.388 ± 0.012

row,Sequence,PBM E-score of 8-mer
1,CTGCTCAA,-0.0839 ± 0.036
2,TAAGGTGA,0.3578 ± 0.00067
3,ATCGTTGA,-0.173 ± 0.031
4,TAGTGCCA,0.249 ± 0.0097
5,GCGCGATA,0.337 ± 0.011
6,GCCTCTGA,0.0009 ± 0.067
7,ACTCCACC,-0.0966 ± 0.022
8,ATAGCTCC,-0.134 ± 0.022
9,GCCATAGA,-0.0661 ± 0.067
10,AGTGTGGA,0.354 ± 0.0036
11,GCGGTGTA,-0.136 ± 0.021
12,CAGTAGAC,-0.0988 ± 0.05
13,CGTGGCAC,0.233 ± 0.052
14,AAAGTGTA,0.147 ± 0.057
15,AACACATA,0.373 ± 0.0082
16,CTTTGTGA,0.028 ± 0.0037
17,GCAGGGTA,-0.0138 ± 0.034
18,ACACCACG,0.3698 ± 0.0022
19,TCCCAGCA,0.0248 ± 0.11
20,CACGTGAC,0.315 ± 0.0075
21,CACCTACA,0.407 ± 0.013
22,ATTCGCAC,0.4784 ± 0.002
23,CTGGCTTA,-0.275 ± 0.025
24,AACCTTAA,-0.209 ± 0.044
25,GGTGTCAC,0.481 ± 0.0062

row,Sequence,PBM E-score of 8-mer
1,ACTGTGAG,0.22 ± 0.017
2,GCCTACCA,0.015 ± 0.093
3,GAACCTAC,-0.179 ± 0.00047
4,ATTCACGC,0.4258 ± 0.0014
5,ACTCTTAG,-0.0903 ± 0.065
6,AAACACCG,0.143 ± 0.013
7,CGCACAGA,-0.108 ± 0.087
8,ATTCCTCC,-0.291 ± 0.034
9,GCACATCC,0.136 ± 0.038
10,ATACTCCG,-0.00617 ± 0.029
11,AACCTATC,-0.165 ± 0.17
12,CCATCTCG,-0.0242 ± 0.099
13,TCACCTCA,0.437 ± 0.00059
14,CCACCTGA,0.172 ± 0.044
15,ACCCTTGC,0.0156 ± 0.051
16,AAGTGACC,0.185 ± 0.041
17,ACGGTGCC,0.158 ± 0.032
18,ACACCCCA,0.382 ± 0.015
19,GCTCAATA,-0.0299 ± 0.077
20,AGAACGAG,-0.0902 ± 0.0033
21,ATTGCGCG,0.0393 ± 0.076
22,ACAAGCTA,-0.0967 ± 0.014
23,CGCGTGAA,0.398 ± 0.033
24,TCGTGACA,0.358 ± 0.017
25,CGTGCAGC,0.0118 ± 0.029

row,Sequence,PBM E-score of 8-mer
1,CACAGTCC,0.0117 ± 0.032
2,AGTCACAT,0.11 ± 0.058
3,CGTGAGAG,0.265 ± 0.0088
4,CACTTTCG,0.258 ± 0.004
5,ATGGTGTG,0.383 ± 0.0049
6,ACGGTGCG,0.309 ± 0.042
7,CACCAATA,0.224 ± 0.056
8,CTGGTGAC,0.221 ± 0.045
9,AAACATTG,-0.0327 ± 0.00054
10,CGCACCTA,0.422 ± 0.0048
11,TATGCGAA,0.157 ± 0.0088
12,AAGGTGGG,0.221 ± 0.026
13,CTGACCTA,-0.194 ± 0.079
14,ATTGTCAC,0.427 ± 0.016
15,GCACAACA,0.17 ± 0.013
16,CACCTTGG,0.45511 ± 0.00014
17,GACTCAGA,-0.213 ± 0.097
18,ACCGTGTG,0.218 ± 0.0082
19,AGCTAACA,0.209 ± 0.033
20,CCCACCTC,0.2907 ± 0.0021
21,TACACATA,0.115 ± 0.032
22,GGGTGTAA,0.385 ± 0.013
